Experimental data reported in PubChem BioAssay (NCATS).
Records with an inconclusive call do not appear. Entries that show only a call come without a potency. Unmarked numbers belong to inactive results. Active and inactive are the calls of the source. Calls come from the whole dose curve; as a rule, active = well fitted curve in the direction sought with a large enough effect; inconclusive = small, poorly fitted or top-dose-only effect, or another doubt; inactive = no such curve, though single readings can be large; an effect the other way counts as inactive or inconclusive.

How the values were obtained:
[1] = target: Calcium and integrin-binding protein 1 (Homo sapiens) (UniProt Q99828); assay: Validation qHTS for Identification of Calcium Integrin Binding protein 1 (CIB1) Competitor (AID 1508618)
Chain of Calcium and integrin-binding protein 1 (Homo sapiens) (Q99828 whole entry, looked up): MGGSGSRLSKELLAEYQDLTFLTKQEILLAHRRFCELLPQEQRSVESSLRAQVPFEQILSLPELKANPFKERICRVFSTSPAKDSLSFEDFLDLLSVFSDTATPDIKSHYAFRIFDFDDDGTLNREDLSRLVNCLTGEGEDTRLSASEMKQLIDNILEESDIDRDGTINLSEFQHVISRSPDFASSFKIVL
Outline: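 CIB1-GST (1 uM final) in 5 mM HEPES pH 7.4, 125 mM NaCl, 5 mM CaCl2, 0.01% Tween20 was preincubated 15 min at room temperature with compound (up to 114 uM), then FITC-alphaIIb peptide (100 nM) added for 15 min; fluorescence polarization read.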

[2] = target: Calcium and integrin-binding protein 1 (Homo sapiens) (UniProt Q99828); assay: Primary qHTS for Identification of Calcium Integrin Binding Protein 1 (CIB1) Competitor (AID 1508620);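 note: GST tagged CIB1 binding a fluorescein labelled alphaIIb integrin peptide tracer; top concentration of the series differs between compounds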
Outline: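 CIB1-GST (1 uM final) and compound incubated 15 min at room temperature before adding FITC-alphaIIb peptide tracer (100 nM final). Competition for binding read by fluorescence polarization (ex 480, em 540) after another 15 min at room temperature.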

[3] = Counterscreen qHTS for small molecule stabilizers of the endoplasmic reticulum resident proteome: GLuc-NoTag assay (AID 1508627);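 note: SH-SY5Y cells given compound then 100 nM thapsigargin to empty ER calcium; series mostly up to about 76 µM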
Outline: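 Luminescence of Gaussia luciferase secreted into the medium (coelenterazine, 0.07x final, unlysed cells) was the read-out. Human SH-SY5Y neuroblastoma cells constitutively secreting untagged GLuc received compound for 19 h, then 100 nM thapsigargin for 4 h.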

[4] = Confirmatory qHTS for small molecule stabilizers of the endoplasmic reticulum resident proteome: Secreted ER Calcium Modulated Protein (SERCaMP) assay (AID 1508628); note: nearly all actives have a fitted effect of over 40% in size; note: potency is the fitted concentration of half-maximal effect
Outline: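 We seeded SH-SY5Y-GLuc-SERCaMP cells, added compounds (three concentrations in the primary run, eleven up to 76.6 uM in confirmation), incubated 16 h, depleted ER calcium with thapsigargin, and read luciferase 4 h later.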

## CCCN(CCC)[C@@H]1CCc2cccc(O)c2C1
[1]
  Potency: inactive

## C=C[C@H]1[C@H](O[C@@H]2O[C@H](CO)[C@@H](O)[C@H](O)[C@H]2O)OC=C2C(=O)OCC[C@H]21
[2]
  Potency: inactive

## CN1C(=O)N(c2ccc(C#N)c(C(F)(F)F)c2)C(=O)[C@]1(CO)c1ccccc1
[2]
  Potency: inactive

## CC1(C(=O)O)C2CCC(O2)C1(C)C(=O)O (stereo unspecified)
[1]
  Potency: inactive

## COC1=CC(=O)O[C@@H](CCc2ccccc2)C1
[2]
  Potency: inactive

## Cc1cccc(NC(=O)N[C@@H]2N=C(c3ccccc3)c3ccccc3N(C)C2=O)c1
[2]
  Potency: inactive

## COC1C(O)C(C)OC(OC2C(CO)O[C@@H](O[C@@H]3CC4CCC5C(CC[C@]6(C)[C@@H](C7=CC(=O)OC7)CC[C@]56O)[C@@]4(C)[C@H](O)C3)C(O)C2O)C1O (stereo partly specified)
[2]
  Potency: inactive

## C=CC(C)(O)CC/C=C(\C)C(=O)O[C@H]1[C@H](O)[C@@H](CO)O[C@@H](OC(=O)[C@]23CCC(C)(C)CC2C2=CCC4[C@@]5(C)CC[C@H](O[C@@H]6O[C@H](CO[C@@H]7OC[C@H](O)[C@H](O)[C@H]7O[C@@H]7OC[C@@H](O)[C@H](O)[C@H]7O)[C@@H](O)[C@H](O)[C@H]6O)C(C)(C)C5CC[C@@]4(C)[C@]2(C)CC3)[C@@H]1OC1OC(C)C(O[C@@H]2OC[C@@H](O)[C@H](O[C@@H]3OC[C@@H](O)[C@H](O)[C@H]3O)[C@H]2O)C(O)C1O (stereo partly specified)
[2]
  activity change, negative = inhibition: -11.1% [at 12.4 µM]

## C[C@@]12C[C@@H](c3ccoc3)OC(=O)C1CC[C@]1(C)[C@H]2[C@H]2C=C[C@]1(O)C(=O)O2 (stereo partly specified)
[2]
  Potency: inactive

## O=[N+]([O-])c1ccc2nc(N3CCNCC3)ccc2c1
[1]
  Potency: inactive
[3]
  outcome: inactive

## CC(=O)O[C@H]1C[C@@H](OC(C)=O)C(C)(C)C2C[C@@H](O)[C@]3(C)C(CC[C@@]4(C)[C@H](C5=CC(=O)OC5O)C[C@H]5O[C@]543)[C@]21C (stereo partly specified)
[2]
  Potency: inactive

## COC(=O)C1(C)CCC(O)C2(C)c3cc(O)c(C(C)C)cc3C(O)C(OC(C)=O)C12 (stereo unspecified)
[2]
  Potency: inactive

## C[C@H]1C(=O)O[C@H]2[C@H](O)[C@]34C5OC(=O)[C@]3(O[C@@H]3OC(=O)[C@H](O)C34[C@H](C(C)(C)C)[C@H]5O)C12O (stereo partly specified)
[2]
  Potency: inactive

## COC1=CC(=O)O[C@@H](/C=C/c2ccccc2)C1
[2]
  Potency: inactive

## CC12CCC3C(CCC4(O)CC(O)CCC34C=O)C1(O)CCC2C1=CC(=O)OC1 (stereo unspecified)
[2]
  Potency: inactive

## c1ccc2c(c1)[I+]c1ccccc1-2
[1]
  Potency: inactive

## N#CC(OC1OC(COC2OC(CO)C(O)C(O)C2O)C(O)C(O)C1O)c1ccccc1 (stereo unspecified)
[2]
  Potency: inactive

## CCOc1ccccc1-n1c(C(C)N2CCN(C(=O)COc3ccc(Cl)cc3)CC2)nc2ccccc2c1=O (stereo unspecified)
[2]
  Potency: inactive

## Oc1ccc2c3c1O[C@H]1c4[nH]c5ccccc5c4C[C@@]4(O)C(C2)N(CC2CC2)CCC314 (stereo partly specified)
[1]
  Potency: inactive
[4]
  Potency: 12.6 µM (active)

## CC1=C2C(=O)C3[C@@H](CC=C4C[C@@H](O)CC[C@@]43C)[C@@H]2CC[C@]12O[C@@H]1C[C@H](C)CN[C@H]1[C@H]2C (stereo partly specified)
[2]
  Potency: inactive

## CN1[C@H]2C[C@H](OC(=O)[C@H](CO)c3ccccc3)C[C@@H]1[C@@H](O)C2
[2]
  Potency: inactive

## Cc1cc(C)cc(C(=O)OC2C[C@H]3CC[C@@H](C2)N3C)c1 (stereo partly specified)
[3]
  outcome: inactive

## O[C@H]1[C@H]2[C@H](O)CCCN2C[C@H]1O
[3]
  outcome: inactive

## COc1ccc2c(c1)[C@@]13CCCC[C@H]1[C@@H](C2)NCC3
[4]
  Potency: inactive
